Assay outcomes from PubChem.
Sampled rows, rich in hits. Any-hit rate of the full collection: about 2%.
PfGluPho inh = PfG6PD enzyme inhibitors, primary screen, biochemical, fluorescence intensity, uHTS | PfGluPho enzyme, NADPH resazurin-diaphorase fluorescence | inhibition, % at 20 µM | actives 0.78% (n = 350,000);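 active = inhibition reaching at least a set limit at 20 µM in the primary screen, cut at about 59% in these data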;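 also: 0% = DMSO wells with substrate and 100% = DMSO wells lacking glucose-6-phosphate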
APOBEC3G inh = APOBEC3G DNA deaminase inhibitors, primary screen, biochemical, fluorescence, single-stranded DNA substrate, uHTS; DNA dC->dU-editing enzyme APOBEC-3G (Homo sapiens), Q9HC16; recombinant A3G, ssDNA deamination FAM/TAMRA fluorescence; inhibition, % at 20 µM; actives 0.28% (n = 330,000); AID 493012, 2011;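 active = inhibition of at least 40% at 20 µM, with no more than 30% in the related APOBEC3A deaminase screen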;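 also: plate controls were DMSO wells with A3G for no effect and wells lacking A3G enzyme for full effect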
GC-A act = GC-A stimulated cGMP production enhancers – HEK293 GC-A cells, cGMP TR-FRET, EC30 ANP, primary screen; actives 0.14% (n = 370,000); activation, % at 10 µM; AID 1671463, 2021; 0% at EC30 ANP, 100% saturating ANP; Atrial natriuretic peptide receptor 1 (Homo sapiens), P16066; in the data active = activation above about 40%
Neddylation inh = inhibitors of cullin neddylation, primary screen, biochemical, TR-FRET, uHTS, NAE and Ubc12; NEDD8-conjugating enzyme Ubc12 (Homo sapiens) + NEDD8-activating enzyme E1 regulatory …; inhibition, % at 25 µM; actives 0.58% (n = 360,000); AID 651699, 2012; in the data active = inhibition above about 36%
NPR2 activator = human GC-B receptor activators, primary screen, HEK293 GC-B cells, cGMP TR-FRET, EC30 CNP | Atrial natriuretic peptide receptor 2 (Homo sapiens), P20594 | 0% at EC30 CNP, 100% saturating CNP | activation, % at 10 µM | actives 0.11% (n = 370,000) | AID 1920062, 2024;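 active = activation at 10 µM reaching about 35% in either raw or pattern-adjusted values, limit read from the data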
Target sequence (P20594 whole entry, looked up): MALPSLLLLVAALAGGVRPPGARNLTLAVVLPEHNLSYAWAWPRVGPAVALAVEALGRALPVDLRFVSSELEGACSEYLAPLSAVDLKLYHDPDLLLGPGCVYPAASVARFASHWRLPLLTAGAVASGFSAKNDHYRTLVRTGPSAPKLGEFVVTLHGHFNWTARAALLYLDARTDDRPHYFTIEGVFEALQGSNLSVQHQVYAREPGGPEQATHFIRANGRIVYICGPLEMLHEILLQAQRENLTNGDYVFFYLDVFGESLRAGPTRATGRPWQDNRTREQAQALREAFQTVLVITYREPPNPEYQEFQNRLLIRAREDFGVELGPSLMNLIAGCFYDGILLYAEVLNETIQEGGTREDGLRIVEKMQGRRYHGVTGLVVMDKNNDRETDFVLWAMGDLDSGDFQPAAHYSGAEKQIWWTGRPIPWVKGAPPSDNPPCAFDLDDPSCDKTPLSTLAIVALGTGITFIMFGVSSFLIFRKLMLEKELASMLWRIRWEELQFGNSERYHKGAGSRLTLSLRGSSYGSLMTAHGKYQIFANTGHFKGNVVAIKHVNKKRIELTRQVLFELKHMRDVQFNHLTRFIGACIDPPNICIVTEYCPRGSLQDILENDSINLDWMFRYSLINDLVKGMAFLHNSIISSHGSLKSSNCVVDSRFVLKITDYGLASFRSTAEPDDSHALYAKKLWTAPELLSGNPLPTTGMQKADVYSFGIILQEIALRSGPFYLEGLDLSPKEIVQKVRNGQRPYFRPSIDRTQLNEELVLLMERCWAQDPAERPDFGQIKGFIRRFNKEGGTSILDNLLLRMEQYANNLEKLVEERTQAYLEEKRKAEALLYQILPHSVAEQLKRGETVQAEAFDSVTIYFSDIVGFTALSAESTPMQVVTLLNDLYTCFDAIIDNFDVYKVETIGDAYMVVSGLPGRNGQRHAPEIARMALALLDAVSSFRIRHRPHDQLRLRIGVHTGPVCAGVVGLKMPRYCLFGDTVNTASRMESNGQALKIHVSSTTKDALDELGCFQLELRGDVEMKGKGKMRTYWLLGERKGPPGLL
APOBEC3A inh = APOBEC3A ssDNA deaminase inhibitors, primary screen, selectivity assay for APOBEC3G inhibitor project, biochemical, FAM/TAMRA oligo cleavage fluorescence; DNA dC->dU-editing enzyme APOBEC-3A (Homo sapiens), P31941; recombinant A3A, FAM/TAMRA ssDNA deamination fluorescence; actives 0.41% (n = 330,000); inhibition, % at 20 µM;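 active = at least 40% inhibition at 20 µM here, with at most 30% in a related deaminase screen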;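 also: plate controls were A3A with DMSO for no effect and wells lacking A3A enzyme for full effect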
The depositor's hits bear a star; i = inactive; nt = no result shown.

SMILES	PfGluPho inh	APOBEC3G inh	GC-A act	Neddylation inh	NPR2 activator	APOBEC3A inh
Fc1ccc(-c2cc3nc4c(c(N5CCOCC5)n3n2)CCCC4)cc1	16.7	-4.2	-1.9	nt	-9.4	-0.9
CCn1cnc2c1c(=O)n(CC(=O)OC)c(=O)n2Cc1ccccc1	-1.6	-1.8	4.5	-0.5	12.4	0.2
COc1ccc2c(c1)CO[C@H]([C@H](O)CO)[C@H]2/C=C/c1ccccc1	nt	nt	6.5	nt	-4.4	nt
COc1ccc(NC(=O)N(CCc2c(C)[nH]c3ccccc23)Cc2cccs2)cc1OC	nt	nt	-4.5	nt	-2.5	nt
O=C(NCCS(=O)(=O)N1CCN(c2ccccc2F)CC1)c1ccc(F)c(F)c1	6.7	-3.6	-0.3	7.6	64.2*	-1.0
Cc1ccc(Nc2nnns2)cc1C	59.1*	39.0	4.2	3.5	3.2	0.2
COc1ccccc1CCn1cnc2c3cc(C)ccc3n(C)c2c1=O	30.1	-5.1	-6.8	43.1*	-8.7	-1.1
CS(=O)(=O)Nc1ccc(-c2cncc3nccn23)cc1	nt	nt	4.1	50.0*	0.5	nt
COc1ccc(C(=O)OCC(=O)c2ccc(C3CCCCC3)cc2)cc1	7.5	-0.4	-0.7	-19.9	2.4	-2.6
O=C(CN1C(=O)C2(OCCCO2)c2ccccc21)NCc1ccccc1Cl	nt	nt	0.4	nt	0.3	nt
Cc1cccc(Nc2nnc(-c3ccc(N4CCOCC4)c([N+](=O)[O-])c3)c3ccccc23)c1	8.7	0.1	31.9	-16.4	48.2*	-3.9
S=c1[nH]nc2ccc3ccccc3n12	nt	nt	2.3	38.3*	-9.6	nt
O=C(NN=Cc1ccc(O)cc1O)c1ccccc1NS(=O)(=O)c1cccs1	-28.5	-6.5	1.4	42.5*	2.2	-2.9
CC1CC1C(=O)N1CCC(Oc2cccnc2)CC1 (configuration not stated)	nt	nt	1.2	nt	2.4	nt
CCC[C@H]1[C@@H](NC(=O)NCC)CC[C@@]23CCCN2C(=O)CCC[C@@H]13	nt	nt	-0.7	nt	0.2	nt
CCn1cnc2c1c(=O)n(Cc1ccc(C(=O)OC)cc1)c(=O)n2Cc1ccccc1	0.1	-11.4	-12.7	5.2	35.1*	-3.8
COc1cc(C(C)=O)ccc1Oc1ncnc2c1cnn2-c1ccc(F)cc1	7.5	-2.6	47.1*	-280.6	-1.9	-3.4
C[C@H]1[C@H](NC(=O)c2cccc(Cl)c2)CC[C@@]23CCCN2C(=O)CCC[C@@H]13	nt	nt	2.7	nt	-3.8	nt
CCc1nnc(NC(=O)c2ccc(-c3ccccc3Cl)o2)s1	19.2	-8.0	4.4	45.3*	-4.5	-2.5
CC(C)(C)OC(=O)NC1CCN(c2nc(-c3ccc(Br)cc3)cs2)CC1	nt	nt	6.9	nt	-3.0	nt
O=[N+]([O-])c1cc(Cl)ccc1-c1nc(-c2ccncc2)no1	8.7	-1.9	45.7*	-35.0	-1.5	-0.6
COc1ccc(/C=C2\Sc3ccc(C(=O)NC4CC4)cc3N(C)C2=O)cc1OC	25.6	-1.6	29.5	-8.0	38.7*	-0.4
Cc1cc(Nc2cc(Cl)cc(Cl)c2)cc(=O)n1-c1cc(Cl)cc(Cl)c1	nt	nt	21.2	nt	28.1*	nt
COCc1[nH]nc2c1C(c1ccc(C)cc1)NC2=O (configuration not stated)	nt	nt	0.9	nt	2.9	nt
COc1ccc(CCNC(=O)c2cc3c(=O)n4ccccc4nc3n(CCCN3CCOCC3)c2=N)cc1	-9.8	-6.2	2.1	28.6	-3.9	-0.9
SMILES	PfGluPho inh	APOBEC3G inh	GC-A act	Neddylation inh	NPR2 activator	APOBEC3A inh
C[C@@H]1ON(C)[C@H]2C[C@H]3c4cc(-c5ccc(F)cc5)ccc4CCN3C[C@@H]12	nt	nt	2.5	nt	3.3	nt
CN(C)CCn1c(SCc2ccccc2C#N)nc2c(sc3ccccc32)c1=O	15.9	-7.6	-5.3	46.4*	0.9	-1.0
CCOC(=O)CSc1ncnc2c1sc1nc(N3CCOCC3)c3c(c12)CCCC3	12.8	-3.3	30.0	i	36.5*	-0.1
C=CCSc1nc2c(c(=O)[nH]c(=O)n2C)n1Cc1ccc(C)cc1	27.4	-9.4	24.4	-6.0	37.7*	-2.6
Cc1ccc(-n2c(SCc3cccc(F)c3)nc3ccccc3c2=O)cc1	nt	nt	-2.0	nt	3.1	nt
Cc1ccsc1/C=N/NC(=S)NCc1ccccc1	18.3	-0.8	-0.1	-8.5	2.5	7.8
CCC(=O)Nc1nnc(-c2ccncc2)s1	-3.7	-2.7	-4.2	52.2*	-0.2	2.5
CC(=O)NC1Sc2ccccc2N=C1c1ccccc1 (configuration not stated)	62.8*	5.3	0.1	10.6	-9.1	-3.0
COc1ccc2c(c1)c1ccc3c(c1n2C)C(=O)C=CC3=O	55.5	5.8	-13.6	nt	16.7	-6.0
CC(C)n1ncc2c(C(=O)NCCc3ccc(S(N)(=O)=O)cc3)cc(C3CC3)nc21	0.1	-8.3	-2.8	64.3*	-2.8	-3.0
COc1ccc(OCc2cc(C(=O)N[C@H]3CCCCNC3=O)no2)c(Cl)c1	7.8	-10.7	23.3	-2.2	-0.8	-3.6
Cc1ccc(NC(=O)C2CCCN(c3nnc(-n4cccc4)s3)C2)cc1C (configuration not stated)	nt	nt	0.2	nt	2.7	nt
COc1cccc(/C=C2\CC3(OC(=O)c4cccc(F)c4)CCCN2C3)c1 (configuration not stated)	nt	nt	0.8	nt	-13.1	nt
Cc1cc(C(=O)CSc2nncs2)c(C)n1-c1c(C)n(C)n(-c2ccccc2)c1=O	-12.7	-8.0	0.3	7.2	8.2	-3.9
O=C1CCC2(CCC(c3ccccc3)CC2)N1CC[C@@H](O)c1ccccc1 (some centres not stated)	nt	nt	-1.8	nt	1.6	nt
COc1ccc(S(=O)(=O)N2CCOCC2)cc1N=Nc1sc(N)nc1-c1ccccc1	0.4	-1.3	55.3*	-13.6	44.5*	1.4
CC1(C)Cc2c(C#N)c(NCC3CCCO3)nc(-c3ccco3)c2CO1 (configuration not stated)	19.6	-4.9	8.8	48.9*	22.6	-4.2
